Measured values reported in PubChem BioAssay AID602289 (National Center for Advancing Translational Sciences (NCATS), 2012).
Among all 2,400 compounds or so, about 40 (2%) were called active. Another 1% or so got no clear call; they are omitted.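 The calls were made as follows: active = inhibition at or above 60%; inconclusive = inhibition from 0% up to below 60%; inactive = no inhibition observed.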 The full list was thinned out, with actives kept by preference.

experiment: qHTS Assay for Small Molecule Inhibitors of Mitochondrial Division or Activators of Mitochondrial Fusion: Hit Validation in Malachite Green Assay; conditions: purified GTPase, malachite green phosphate release, A650; hits give high values;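 as to inhibition: plate controls were DMSO wells with GTPase for no effect and protein-free buffer wells for full effect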
Source text: The budding yeast S. cerevisiae is a powerful system to study mitochondrial fusion. Unlike other organisms, yeast cells without functional mitochondrial DNA (mtDNA) can be propagated and studied as long as they maintain a mitochondrial compartment and are provided with a fermentable carbon source. When mitochondrial fusion is blocked in yeast, mitochondrial tubules rapidly fragment and division continues unopposed. Under conditions where fusion is compromised in mammalian cells, nearly identical changes in mitochondrial structure have been observed. Thus, these findings indicate that steady state mitochondrial structure in cells is a characteristic and specific indicator of fusion activity. Mounting evidence has pointed to a connection between mitochondrial dynamics and apoptosis in mammalian cells. These studies indicate that in mammalian cells mitochondrial dynamics are more integrated into cellular processes than in yeast cells and have evolved not only to distribute the organelle but also to aid in the regulation of cellular homeostasis. Mitochondrial fusion proteins attenuate apoptosis by inhibiting the release of cytochrome c from mitochondria, in part by controlling cristae structures. Thus, small molecules that inhibit mitochondrial fusion may promote apoptosis and potentially act as novel chemotherapeutics and stimulation of apoptosis has become an attractive target of anti-cancer therapies. To identify inhibitors of mitochondrial division, we exploit the growth phenotypes of mitochondrial fusion-defective mutants. The temperature sensitive fusion alleles, such as fzo1-1 and mgm1-5, cause mitochondrial membranes to fragment in cells under non-permissive conditions and cells lose mtDNA, and are unable to grow in the presence of non-fermentable carbon source glycerol. Inhibiting mitochondrial division rescues growth. The hits were tested by the assay provider in a malachite green assay. NIH Chemical Genomics Center [NCGC] NIH Molecular Libraries Probe Production Centers Network [MLPCN] MLPCN Grant: MH081279 Assay Submitter (PI): Jodi M. Nunnari
Malachite Green Reagent Malachite Green carbinol base- Aldrich 229105 Ammonium molybdate - Sigma A7302 For 100 mL Malachite Green reagent in 1N HCl 16 mL conc. HCL + 32 mL H20 = 48 mL 4N HCl 34 mg malachite green base into 40 mL 1N HCl (10 mL 4N HCl + 30 mL H20) 1 g ammonium molybdate in 15 mL 4N HCl Mix Solutions together. Bring up to […] with H2O. Filter using a 0.2 um tissue culture filter unit (has plastic bottle attached) store at 4 masculine C. (Avoid Glassware/Plastics washed in detergent. Mix solutions in 50 mL conical vials.) For 20 uL reaction volume 1.0 uL Test Drug or DMSO: Added first to each well […]: 25 mM Hepes/Pipes pH 7.0 (H/P) 2.0 uL: 50 mM MgCl2 (final 5mM) 2.32 uL: 1 M NaCl (with contributing protein salt, Final = 150mM) 13.4 uL per reaction. Can be mixed in larger volume (Mini Master Mix) 1.6 uL: Protein 7.5 uM or Protein Freezing Buffer. (Final = 0.6uM) After Protein Added to mini Master Mix, 15ul Total Master Mix added to each well with drug. 4 uL: 500 uM GTP (Final = 100uM), Dilute with 25 mM H/P, store on ice. 20 uL Total Volume Make Master Mix: (Calculate desired reactions and add a few for multi-channel pipetting volume). Multiply the number of desired reactions by 13.4 uL for total Mini Master volume. Multiply the number of desired reactions by 1.6 uL for total Protein volume. Mix, and keep on ice until added to wells. Add 15 uL of Master Mix to each reaction well, incubate with drug for 10 min. For Positive (No Drug) controls add 15 uL Master Mix to wells with only 1 uL DMSO. Make PFB (Protein Freezing Buffer) (no Protein) Master Mix. Multiply the number of desired reactions by 13.4 uL for total Mini Master volume. Multiply the number of desired reactions by 1.6 uL for total PFB volume. Mix, and keep on ice until added to wells Add 10 uL of PFBMaster Mix to each Phosphate Standards well, and 15 uL to each negative control well with DMSO. […]

Row | Compound | inhibition
1 | CCN(Cc1ccccc1)C(=O)c1oc2ccc(S(=O)(=O)N3CCOCC3)cc2c1C | inactive
2 | Cc1c(Cl)c([N+](=O)[O-])nn1Cc1ccc(C(=O)Nc2ccc(Cl)cn2)o1 | inactive
3 | Cc1ccc2c(=O)cc(C(=O)NCc3ccccc3)oc2c1C | inactive
4 | Cc1ccc(SCCNS(=O)(=O)c2ccc3c(c2)OCCO3)cc1 | inactive
5 | COc1ccc(NC(=O)CN(C)C(=O)c2ccccc2CCc2ccccc2)cc1 | inactive
6 | COC(=O)c1c(NC(=O)c2ccc(C)o2)sc2c1CCCCC2 | inactive
7 | CCCCc1c(C)nc2ccccc2c1SCCC#N | 73.5% (active)
8 | O=C(COc1cc2oc(=O)cc(-c3ccccc3)c2cc1Cl)NCc1ccccn1 | inactive
9 | CCOC(=O)Nc1sc2c(c1C#N)CCC(C)C2 (stereo unspecified) | inactive
10 | O=C1N=C(N2CCN(c3ccccc3)CC2)S/C1=C/c1cccs1 | inactive
11 | O=C1C=C(/C=C/C2C=CC=CC2)C[C@@H](c2ccc(Cl)cc2)C1 (stereo partly specified) | inactive
12 | O=C(c1cc(S(=O)(=O)N2CCN(c3ccccc3)CC2)ccc1Cl)N1CCCCCCC1 | inactive
13 | O=C(Nc1ccc(O)c2c(=O)cc(-c3cccc(Cl)c3)oc12)c1ccccc1Cl | inactive
14 | Clc1ccc(-c2nnc3sc(Cc4cccs4)nn23)cc1 | inactive
15 | CCCc1c(C)nc2ccccc2c1SCCC#N | 84.5% (active)
16 | CCc1ccccc1N(CC(=O)NCCc1ccccc1)C(=O)CCC(=O)Nc1ccccn1 | inactive
17 | CC(=O)Nc1cccc(C(=O)/C=C/c2ccc(Br)cc2)c1 | inactive
18 | CN(C)c1cccc(NC(=O)c2ccco2)c1 | inactive
19 | Clc1ccc(C[n+]2csc3ccccc32)cc1 | 71.7% (active)
20 | O=C(/C=C/c1ccco1)c1ccc(NC(=O)C23CC4CC(CC(C4)C2)C3)cc1 | 80.4% (active)
21 | COc1ccc(C(=O)NC2(C(F)(F)F)NC(=O)N(CCCc3ccccc3)C2=O)c(OC)c1OC (stereo unspecified) | inactive
22 | CCOc1ccc2nc(NC(=O)Nc3cccs3)sc2c1 | inactive

Row | Compound | inhibition
23 | O=C(/C=C/c1ccccc1Cl)c1ccccc(=O)c1O | 77.4% (active)
24 | CC(C)n1c(O)c(N=NC(=O)C2COc3ccccc3O2)c2ccccc21 (stereo unspecified) | inactive
25 | Cc1cccn2c(=O)c(/C=C(\C#N)C(=O)NCc3ccco3)c(N3CCCCC3)nc12 | inactive
26 | COc1c(C)cc(Br)cc1C(=O)Nc1cccc(NC(=O)c2ccco2)c1 | inactive
27 | Cc1cc(Cl)cc(Cl)c1OCCOc1cccc2cccnc12 | inactive
28 | O=C(N/N=C/c1cn(-c2cccs2)nc1-c1ccccc1)c1ccccc1Cl | inactive
29 | O=C(Nc1cccc(-c2nc3ccccc3s2)c1)c1cccs1 | inactive
30 | CC(C)c1nnc(NC(=O)C2c3ccccc3Oc3ccccc32)s1 | 93.8% (active)
31 | CC(C)n1c(C(=O)OCC(=O)NCc2ccc3c(c2)OCO3)cc2sccc21 | inactive
32 | CCOC(=O)c1sc(NC(=O)C2=COCCO2)c(C#N)c1C | 100% (active)
33 | COc1cccc(C(=O)NC2CCN(C(=O)N3c4ccccc4Sc4ccccc43)CC2)c1 | inactive
34 | Cc1ccc(C(=O)CSc2nc(C(C)C)nc3ccccc23)cc1 | inactive
35 | CN(CCOc1ccccc1)CC(=O)Nc1ccc([N+](=O)[O-])cc1Cl | inactive
36 | Cc1ccc(NCc2n[nH]c(=S)n2-c2cccc(Cl)c2)cc1 | inactive
37 | Cc1c(NC(=O)c2cccs2)cccc1-c1nc2ccccc2s1 | 85.9% (active)
38 | C=CCN(c1ccccc1)S(=O)(=O)c1ccc2c(c1)NC(=O)C(C)S2 (stereo unspecified) | inactive
39 | CCCCCn1c(SCCC(C)C)nc2c1c(=O)[nH]c(=O)n2C | 96.1% (active)
40 | Cc1ccc(C)c(NC(=O)c2ccccc2Sc2ccc([N+](=O)[O-])cc2Cl)c1 | inactive
41 | Cc1nc(NCc2ccccn2)c2c3c(sc2n1)CCCC3 | inactive
42 | CCC(CC)C(=O)Nc1cc(C(=O)OC)ccc1C(=O)OC | inactive
43 | O=C(/C=C/c1ccc(Cl)cc1)N(c1ccccn1)C1CCCCC1 | inactive
44 | Cc1ccccc1Nc1nc(N)nc(CSc2nc3ccccc3s2)n1 | inactive

Row | Compound | inhibition
45 | N#CC(Sc1ccccn1)c1ccc(Cl)cc1 (stereo unspecified) | 65.5% (active)
46 | COc1cccc(COc2ccc3ccc(=O)oc3c2)c1 | inactive
47 | c1ccc(NCc2nc3ccccc3n2CCOc2ccccc2)cc1 | inactive
48 | CC(=O)c1cccc(NC(=O)c2ccc(-c3ccccc3[N+](=O)[O-])o2)c1 | inactive
49 | C=CCc1c(C)nc(-c2ccccc2)nc1Nc1ccc(O)cc1 | inactive
50 | Cc1ccccc1N=C(NOCc1ccccc1)c1nonc1N | inactive
51 | CCOC(=O)c1sc(NC(=O)c2ccco2)c(C#N)c1C | inactive
52 | O=C(c1ccc(COc2ccc(Cl)cc2)o1)N1CCN(Cc2ccc3c(c2)OCO3)CC1 | inactive
53 | CC1CCc2nc3ccc(S(=O)(=O)N4CCC(C(=O)NCc5ccccc5Cl)CC4)cc3c(C(=O)O)c2C1 (stereo unspecified) | inactive
54 | CCCc1ccc(-c2csc(NC(=O)C3=COCCO3)n2)cc1 | inactive
55 | COC(=O)[C@@]12CCCCN1[C@H](c1ccc(-c3ccc(OC)cc3)c(OC)c1)[C@@H]1C(=O)N(C)C(=O)[C@@H]12 | inactive
56 | CC(/C=N/NC(=O)CSc1nnc(SCc2ccccc2)s1)=C\c1ccco1 | inactive
57 | CCOC(=O)c1c(C)[nH]c(C)c1C(=O)COC(=O)/C=C/c1ccc(Cl)cc1 | inactive
58 | CC(C)(C)c1ccc2c(c1)OC(C(=O)N/N=C\c1ccccn1)CO2 (stereo unspecified) | 66% (active)
59 | CCOC(=O)c1n[nH]n2c1nc(=O)c1ccccc12 | inactive
60 | CCNC(=O)c1ccccc1CCc1ccccc1 | inactive
61 | CCCCC(c1nnnn1CC1CCCO1)N1CCN(c2nc3ccccc3s2)CC1 (stereo unspecified) | inactive
62 | Cc1ccc(C)c(/C=C/C(=O)c2ccccc(=O)c2O)c1 | 73.2% (active)
63 | O=C(CCNC(=O)c1ccccc1Cl)Nc1ccc(Cl)c(C(F)(F)F)c1 | inactive
64 | COc1ccccc1N1CCN(C(=O)c2cc(=O)c3c(C)cc(C)cc3o2)CC1 | inactive
65 | COc1cccc(C(Nc2ccccn2)c2c(NC(=O)c3ccco3)sc(C)c2C)c1 (stereo unspecified) | inactive
66 | COc1cc2c(cc1NC(=O)CSc1nc3ccccc3[nH]1)oc1ccccc12 | inactive

Row | Compound | inhibition
67 | N#Cc1c(NC(=O)C2CC2)sc2c1CCCCC2 | inactive
68 | COc1ccccc1C1CC(c2ccc(Br)cc2)=NN1C(=O)c1cccnc1 (stereo unspecified) | inactive
69 | Cc1c(Cl)cccc1Nc1nc(N)nc(CSc2nc3ccccc3s2)n1 | inactive
70 | Cc1ccc(-c2nnc(NC(=O)c3ccco3)o2)c(C)c1 | 74.4% (active)
71 | Cc1cccc(-c2nc(CS(=O)CC(=O)NC(C)CCc3ccccc3)c(C)o2)c1 (stereo unspecified) | inactive
72 | CCCCSc1nnc(-c2ccc(C)cc2)c2ccccc12 | inactive
73 | O=[N+]([O-])c1ccc(O)c(P(=O)(c2ccccc2)c2ccccc2)c1 | inactive
74 | COCc1nc2sc3c(c2c(=O)[nH]1)CCCC3 | inactive
75 | NC(=O)c1cc(Cc2ccccc2)sc1NC(=O)c1ccco1 | 102% (active)
76 | CCOC(=O)c1c(NC(=O)COc2ccccc2F)sc2c1CC(C)(C)NC2(C)C | inactive
77 | CCc1nnc(NC(=O)C2c3ccccc3Oc3ccccc32)s1 | inactive
78 | Cc1cc(-c2ccc(C)c(S(=O)(=O)NCc3ccc(Br)cc3)c2)on1 | inactive
79 | COc1ccc(Cl)cc1NC(=O)CN(C)C(=O)c1cc2c(F)cccc2s1 | inactive
80 | COc1ccc(C(=O)Nc2cc3c(cc2N2CCCCC2)n(C)c(=O)n3C)cc1OC | inactive
81 | O=[N+]([O-])c1ccccc1SN(Cc1ccccc1)c1ccccn1 | inactive
82 | COc1ccc(Br)cc1/C=C/C(=O)Nc1ccc(C)cc1 | inactive
83 | O=C(O)c1ccccc1CSc1nc2ccccc2n1Cc1ccccc1C(=O)O | inactive
84 | N#Cc1c(NC(=O)c2ccc(Cn3cc(Br)cn3)o2)sc2c1CCCCCC2 | 97.3% (active)
85 | C/C(N)=C(/C#N)C(=O)COC(=O)C(c1ccccc1)c1ccccc1 | inactive
86 | Cc1ccc2nnn(Cc3cccc(C(C)(C)C)c3O)c2c1 | inactive
87 | N#C/C(=C\c1cn[nH]c1-c1ccc(Cl)cc1)C(=O)NCc1ccccc1 | inactive
88 | COc1cccc(NC(=O)CN(C)C(=O)c2sc3cc(Cl)ccc3c2Cl)c1 | inactive

Row | Compound | inhibition
89 | CCOc1ccc(C(=O)CCN2CCCCC2)cc1 | inactive
90 | CCOC(=O)c1c(NC(=O)C(C)OC(=O)C2=COCCO2)sc2c1CCCC2 (stereo unspecified) | inactive
91 | O=C(Nc1cccc(Br)c1)c1ccccc1-c1ccccc1 | inactive
92 | O=C1/C(=C\c2ccc(O)c(O)c2)SC(=S)N1Cc1ccccc1 | 94.2% (active)
93 | CCCCn1c(N2CCC(Cc3ccccc3)CC2)nc2c1c(=O)[nH]c(=O)n2C | inactive
94 | CC1=C(C)CC(C(=O)NNC(=O)c2csc3c2CCC(C(C)(C)C)C3)C(C(=O)O)C1 (stereo unspecified) | inactive
95 | Cc1ccc(S(=O)(=O)NC23CC4CC(CC(C4)C2)C3)cc1 | inactive
96 | CCOC(=O)c1c(NC(=O)c2ccccc2Cl)sc2c1CCc1ccccc1-2 | 102% (active)
97 | O=C(c1cn(Cc2ccccc2)nc1-c1ccc(Cl)cc1)N1CCN(c2ccccn2)CC1 | inactive
98 | O=C(c1cn(-c2ccccc2)nc1-c1cccs1)N1CCN(c2ccccn2)CC1 | inactive
99 | Nc1nc(Nc2cccc(Cl)c2)nc(NCc2ccco2)c1[N+](=O)[O-] | inactive
100 | O=c1c2cc(N3CCOCC3)ccc2[nH]c(=S)n1CCc1ccccc1 | inactive
101 | COc1ccc(-c2cc(=O)oc3c(C)c(OC(C)C(C)=O)ccc23)cc1 (stereo unspecified) | inactive
102 | O=[N+]([O-])c1ccc(S(=O)(=O)N2CCN(C3CCN(Cc4ccccc4)CC3)CC2)cc1 | inactive
103 | Oc1c(I)cc(Cl)c2cccnc12 | 66.8% (active)
104 | N/C(=N\OC(=O)c1ccccc1Cl)c1ccc(Cl)cc1 | inactive
105 | CCN(CC)C(=O)CSc1nc2cc3c(cc2c(=O)n1CCCCCC(=O)NCc1ccc(OC)cc1)OCO3 | inactive
106 | C#CCOc1ccc(/C=C2\SC(=S)N(Cc3cccnc3)C2=O)cc1 | inactive
